High-throughput results deposited in PubChem by National Center for Advancing Translational Sciences (NCATS).
Pf growth 48h – P. falciparum growth inhibition at 48 hours (one generation); P. falciparum luciferase growth in erythrocytes, 48 h; Potency, µM (series often up to 28.7 µM), without a hit: top-dose activity change, negative = inhibition, hits mostly inhibitors; actives 5.9% (n = 310,000); AID 504832; active = well fitted inhibition curve with a large enough effect; inconclusive = small, poorly fitted or top-dose-only effect, or another doubt; inactive = no such curve, though single readings can be large or run the other way; also: % is scaled to controls: 0 for no effect and ±100 for the full control effect
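Firefly luciferase activity from engineered P. falciparum reports growth; inhibitors lower the luminescent signal. Cultures contained 2% hematocrit erythrocytes at 0.1% final parasitemia.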
Pf growth 96h – P. falciparum growth inhibition at 96 hours; actives 6.9% (n = 320,000); P. falciparum luciferase reporter growth, 96 h; AID 504834; Potency, µM (titrated, usually from 28.7 µM), without a hit: at the top dose activity change, negative = inhibition, hits mostly inhibitors; active = well fitted inhibition curve with a large enough effect; inconclusive = small, poorly fitted or top-dose-only effect, or another doubt; inactive = no such curve, though single readings can be large or run the other way; also: % is scaled to controls: 0 for no effect and ±100 for the full control effect
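Cell-based qHTS: luciferase-tagged P. falciparum in erythrocytes (2% hematocrit, 0.05% parasitemia final) incubated with compounds for 96 hours, 37 C, 5% CO2; luciferase detection reagent then added and luminescence measured.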
SARS PLpro yeast – SARS-CoV PLP inhibition in yeast; AID 485353; Potency, µM (titrated, usually from 32.9 µM), for the others: at the highest dose activity, positive = growth rescue, actives largely listed as activators; S. cerevisiae expressing SARS-CoV PLpro, growth rescue; actives 0.19% (n = 330,000); also: 0% is about no effect; nearly all actives have a fitted effect of over 55% in size
NS1 function inh – blocks influenza NS1 protein function; Potency, µM (titrated, usually from 46.1 µM), inactives show at the top dose activity, positive = more growth; actives 0.4% (n = 270,000); AID 2326; also: actives are rising curves; nearly all actives have a fitted effect of over 50% in size
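Compounds were scored for reversing the slow growth caused by influenza A NS1 in S. cerevisiae, measured by optical density at 600 nm. Assay medium contained 2% galactose at pH 6.0; NS1-free yeast of the same strain were the positive control.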
* = called active by the depositor; ? = inconclusive; nt = no result shown; [ ] = remark or other dose. An excerpt weighted towards active compounds, which were near 10% of everything screened. Unless noted, calls follow the shape of the full dose curve. Potency is read from the fitted curve at half-maximal effect.

SMILES	Pf growth 48h	Pf growth 96h	SARS PLpro yeast	NS1 function inh
CCOc1ccc(S(=O)(=O)N(C)CCO)cc1-c1nc2c(C(C)(C)C)nn(C)c2c(=O)[nH]1	12µM*	-8%	2%	5%
S=C(NCCC(c1ccccc1)c1ccccc1)Nc1ccccc1Cl	?	4.7µM*	18%	0%
COc1cc(C(=O)Nc2ccc3c(c2)N(C(=O)CCN(C)C)c2ccccc2CC3)cc(OC)c1OC	10µM*	9.3µM*	0%	-2%
O=C(CCS(=O)(=O)c1ccc(Br)cc1)NCc1ccc(F)cc1	41%	10µM*	1%	0%
CN(C)c1ccc(-c2ccc3c(=O)c4ccccc4n(C)c3c2)cn1	85%	129%	-4%	-42%
CCOC(=O)c1cnc2c(c(C)nn2CC)c1NCCN1CCOCC1	-25%	12µM*	-1%	-6%
CCCn1c(C(O)c2cc(OC)c(OC)c(OC)c2)nc2ccccc21 (stereo unspecified)	?	251%	5%	-7%
O=C(Nc1ccccc1)N1CCN(c2ccc(F)cc2)CC1	13µM*	?	-41%	0%
Cc1ccc(S(=O)(=O)N(CC(=O)Nc2ccccc2C(=O)O)c2ccc(Cl)cc2)cc1	-9%	210%	0%	?
N#CCCn1nc(-c2ccccc2)cc1Nc1ccccc1NC(=O)C(F)(F)F	-15%	?	?	-4%
O=C(CCNC(=O)c1ccc(Br)cc1)NCc1ccncc1	-14%	5%	2%	nt
CC12COC3(C(=O)NCCc4ccccc4)CC1CCC32C (stereo unspecified)	17%	0.0029µM*	5%	-5%
COc1cc2[nH]c(=O)n(CCC(=O)N3CCc4ccccc4C3)c(=O)c2cc1OC	nt	16%	-10%[6.58 µM]	-1%
Cc1c(NC(=S)NC(NC(=O)CC(C)C)C(Cl)(Cl)Cl)c(=O)n(-c2ccccc2)n1C (stereo unspecified)	-15%	?	4%	11%
Cc1ccc(/C=C/C(=O)N(Cc2cccs2)C2CCS(=O)(=O)C2)cc1 (stereo unspecified)	-10%	-12%	0%	-7%
COC(=O)c1cc(NS(=O)(=O)c2ccc(NCc3cccnc3)c([N+](=O)[O-])c2)cc(C(=O)OC)c1	0%	-13%	7%	17%
O=S(=O)(c1ccccc1)N1CCN(c2nc(-c3cccs3)nc3ccccc23)CC1	-15%	?	-21%	2%
C/C(=N/NC(=O)c1nnn(-c2nonc2N)c1-c1ccccc1)c1ccncc1	17%	7.4µM*	2%	8%
COc1ccccc1OCCC(=O)NNC(=O)c1ccccc1F	-14%	-11%	8%	nt
CCc1ccccc1NC(=O)CC(NCc1ccccc1)C(=O)O (stereo unspecified)	20%	26%	10%	-6%
C(C#CCCCCCCCCC[n+]1ccccc1)#CCCCCCCCCC[n+]1ccccc1	0.29µM*	0.093µM*	nt	-127%
CCC1(CC)NC(=O)N(CC(=O)OCC(=O)c2ccccc2OC)C1=O	11%	31%	-1%	nt
COc1cccc(C(=O)Nc2sc(C(C)C)cc2C(N)=O)c1OC	?	13µM*	-4%	-152%
COc1ccc(-c2cc(C(F)(F)F)nc(SCc3cccc(C(=O)O)c3)n2)cc1	35%	51%	2%	19%
CCOC(=O)C1CCCN(C(=O)c2cc3c(=O)n(C)c4ccccc4c3n2C)C1 (stereo unspecified)	nt	8.3µM*	5%	-19%
SMILES	Pf growth 48h	Pf growth 96h	SARS PLpro yeast	NS1 function inh
Nc1cnc(CNc2ccccc2Cl)cn1	51%	35%	-2%	2%
CN(C)c1ccc(/C=N/NC(=O)CN2CCCCC2)cc1Br	10%	-24%	-6%	21%
CC(C)CN(C(=O)C1COc2ccccc2O1)c1c(N)n(CC(C)C)c(=O)[nH]c1=O (stereo unspecified)	-11%	-23%	7%	nt
CCOc1ccccc1CNC(c1ccccc1)c1ccccc1	73%	?	0%	-21%
Cc1csc2nc(O)c(C(=O)NC3CCCCC3C)c(=O)n12 (stereo unspecified)	7.4µM*	?	7%	nt
Nc1cc(-c2ccccc2)nn1S(=O)(=O)c1ccc(F)cc1	nt	10µM*	6%	0%
O=C(Cc1cccs1)N1CCN(S(=O)(=O)c2ccccc2)CC1	14%	13µM*	0%	4%
CC(C)C(=O)N1CCC2(CC1)Oc1ccc(Cl)cc1C(=O)C21CC(c2ccc(Cl)cc2)=NO1 (stereo unspecified)	?	?	2%	-1%
CC(=O)N1CCC(N(CCN2CCOCC2)C(=S)Nc2c(C)cccc2C)CC1	1%	2%	15%	6%
COc1ccc(C2=NN(S(=O)(=O)c3ccccc3)C(c3ccccc3)C2)cc1 (stereo unspecified)	?	6.6µM*	0%	12%
